Coupling enz: qHTS Assay for Inhibitors of Fructose-1,6-bisphosphate Aldolase from Giardia Lamblia: Coupling assay counterscreen. activity change, negative = inhibition, % at 58.2 µM, hits read low. actives 0.67% (n = 290,000). coupling enzyme system counterscreen, AmpLite Red fluorescence. AID 2472, 2010; in the data active = activity change below about -30%
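Final compound at 57.5 uM, incubated 10 min at RT with coupling enzyme reagent (glyceraldehyde-3-phosphate), then 20 min with substrate and AmpLite Red detection. Fluorescence read at 525/598 nm; tests interference with the coupling assay, not aldolase inhibition.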
rTrxR1 inhibitor: qHTS Assay for Inhibitors of Mammalian Selenoprotein Thioredoxin Reductase 1 (TrxR1): qHTS; Thioredoxin reductase 1, cytoplasmic (Rattus norvegicus), O89049; recombinant rTrxR1, NADPH fluorescence consumption, selenite substrate; Potency, µM (highest dose often 114 µM), for the others: top-dose activity change, negative = inhibition, usual class: inhibitors; actives 1% (n = 390,000); AID 588453, 2011; note: potency is the fitted concentration of half-maximal effect; nearly all actives have a fitted effect of over 65% in size
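Rat TrxR1 (90 nM in the dispensed reagent) was pre-reduced with 400 uM NADPH for 5 min at room temperature, then incubated with compound for 15 min. After 400 uM selenite was added, NADPH fluorescence (Ex 340/Em 450 nm) was followed for 8 min.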
GALK inhibitor: qHTS Assay for Inhibitors of Human Galactokinase (GALK) | AID 1868, 2009 | Potency, µM (doses to about 57.5 µM), inactives show top-dose activity change, negative = inhibition, usual class: inhibitors | P51570 | Purified GALK, Kinase-Glo residual ATP luminescence | actives 0.007% (n = 270,000); note: potency is the fitted concentration of half-maximal effect
Target sequence (P51570 whole entry, looked up): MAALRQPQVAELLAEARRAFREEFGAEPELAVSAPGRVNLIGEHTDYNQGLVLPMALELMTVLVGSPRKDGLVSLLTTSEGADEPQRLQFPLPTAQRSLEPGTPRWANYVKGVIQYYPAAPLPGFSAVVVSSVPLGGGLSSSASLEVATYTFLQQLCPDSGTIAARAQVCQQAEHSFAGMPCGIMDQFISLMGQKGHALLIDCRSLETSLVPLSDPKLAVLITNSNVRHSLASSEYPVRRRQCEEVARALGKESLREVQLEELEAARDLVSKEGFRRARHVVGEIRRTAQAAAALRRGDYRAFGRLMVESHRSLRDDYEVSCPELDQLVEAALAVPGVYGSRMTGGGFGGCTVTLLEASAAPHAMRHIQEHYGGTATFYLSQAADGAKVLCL
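Quantitative HTS: GALK 5 nM, ATP 35 uM, galactose 100 uM, 1 h room temperature, then luciferase-based ATP detection.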
USP1 inh: Inhibitors of USP1/UAF1: Primary Screen; Ubiquitin carboxyl-terminal hydrolase 1 (Homo sapiens), O94782; recombinant USP1/UAF1, Ub-Rhodamine cleavage fluorescence; Potency, µM (highest dose often 57.1 µM), without a hit: at the top dose activity change, negative = inhibition, most hits filed as inhibitors; actives 0.23% (n = 390,000); AID 743255, 2014; note: potency is the fitted concentration of half-maximal effect; nearly all actives have a fitted effect of over 60% in size
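In this screen, compounds sit with the deubiquitinase complex (1nM) for 15 min at room temperature before Ub-Rho is added at 150nM final. Fluorescence rise is then followed for 6 reads every 60 seconds.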
TrxR1 substrate: qHTS Assay for Substrates of Mammalian Selenoprotein Thioredoxin Reductase 1 (TrxR1): qHTS | actives 0.01% (n = 390,000) | purified TrxR1 substrate turnover, NADPH consumption readout | AID 588456, 2011 | Thioredoxin reductase 1, cytoplasmic (Rattus norvegicus), O89049 | Potency, µM (highest dose often 114 µM), inactives show at the highest dose activity change, negative = substrate turnover; note: potency is the fitted concentration of half-maximal effect; nearly all actives have a fitted effect of over 50% in size
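Rat TrxR1, dispensed at 90 nM, was prereduced with 400 uM NADPH (final) for 5 min at ~22 deg C, then incubated with compound 15 min before 400 uM selenite. A first-read NADPH fluorescence drop versus no-compound background flagged substrates.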
Active calls of the source: *; ? = inconclusive; . = no result shown; [ ] = dose if it differs, or a comment. The list is not random: actives were taken first. Their share in the collection is about 1.5%. Unless noted, calls come from the whole dose curve; as a rule, active = well fitted curve in the direction sought with a large enough effect; inconclusive = small, poorly fitted or top-dose-only effect, or another doubt; inactive = no such curve, though single readings can be large; an effect the other way counts as inactive or inconclusive. % is set by controls: 0 for no effect and ±100 for the full control effect.

SMILES | Coupling enz | rTrxR1 inhibitor | GALK inhibitor | USP1 inh | TrxR1 substrate
CCN1CCN(C(=O)C2COc3ccccc3O2)CC1 (stereo not given) | . | ? | -4.2% | -3.4% | -4.8%
COc1ccccc1C(=O)OCC(=O)Nc1ccc(N2CCCCC2)cc1 | . | 19.1% | . | . | 5.7%
O=C1c2ccccc2C(=O)N1c1nc(-c2ccc(F)cc2)cs1 | . | 16.2%[0.0914 µM] | . | . | 8.6%[0.0914 µM]
CCCCC(=O)N/N=C/c1ccc(Sc2cccc3cccnc23)o1 | -35.2* | 9.8%[57.1 µM] | 0.5% | -8.4% | 10.9%[57.1 µM]
Cc1ccc2cc(CN(Cc3ccco3)Cc3nnnn3Cc3ccco3)c(=O)[nH]c2c1 | . | ? | . | . | -6.2%
COc1ccccc1CN(Cc1cc2cc3c(cc2[nH]c1=O)OCCO3)Cc1nnnn1Cc1ccco1 | -0.5 | 5.62µM* | -0.1% | -21.2% | 43.7%
CC(C)c1ccc(Nc2nc(Nc3ccc(Cl)cc3)nc(N3CCOCC3)n2)cc1 | . | 3.5% | . | . | 16.1%
CC(=O)Nc1ccc(N2C(=O)c3cccc4c(O)ccc(c34)C2=O)cc1 | -2.5 | -8.8%[57.1 µM] | 0.8% | 28.2µM* | -2.7%[57.1 µM]
CSc1oc(-c2ccc(F)cc2)nc1S(=O)(=O)c1ccc(F)cc1 | 0.0 | 21.0%[57.1 µM] | 1.9% | -24.8% | 3.1%[57.1 µM]
O=[N+]([O-])c1ccc2c(c1)N([O-])C1(CCCCC1)[N+]2=O | -50.8* | ? | 6.7% | ? | -2.0%[57.1 µM]
O=C(C[n+]1cccc2cc(Cl)ccc21)c1ccc2ccccc2c1 | . | -7.1% | . | . | -4.1%[0.0914 µM]
O=C(Nc1nnc(C2CCCCC2)s1)C1CCN(C(=O)c2ccco2)CC1 | . | -13.6% | . | . | -3.0%
COc1ccc(N2CCN(CCC(=O)c3ccc4ccccc4c3)CC2)cc1 | -1.6 | 1.78µM* | . | -16.1% | 5.0%
Cn1c(=NC(=O)CCl)sc2ccccc21 | . | 35.5µM* | 2.5% | -9.0% | -3.8%
Cc1ccc(S(=O)(=O)N2CCN(c3nc(-n4cccn4)nc4ccccc34)CC2)cc1 | . | 0.8% | . | . | 9.4%
O=[N+]([O-])c1ccc(/C=N/NS(=O)(=O)c2ccc(Cl)cc2)o1 | -3.8 | 14.1µM* | -1.0% | 2.3% | -4.9%
Nc1c(C(=O)NCCN2CCOCC2)c2nc3ccccc3nc2n1-c1ccc2c(c1)OCO2 | -6.4 | 17.4% | 0.1% | -31.5% | 11.8%
Cc1ccc(-c2c3c([nH]c(=S)c2C#N)CCCC3)o1 | -18.4 | 44.7µM* | 5.3% | -20.1% | -10.9%
CCOC(=O)c1c2c(n(Cc3ccccc3)c1C)C(=O)C(=O)c1ccccc1-2 | . | -24.5%[57.1 µM] | . | 2.51µM* | -11.0%[11.4 µM]
Clc1nc(NCc2ccco2)c2[nH]cnc2n1 | . | 27.5%[0.0914 µM] | . | . | 1.3%
CC(C)[C@H]1COCCS(=O)(=O)N1Cc1cccc([N+](=O)[O-])c1 | . | 8.6% | . | . | 4.5%
CCOC(=O)/C(C)=N/Nc1nc(-c2ccc(NC(C)=O)cc2)cs1 | -6.1 | 56.2µM* | 0.8% | -18.7% | -14.8%
Cc1cccc(NC(=O)C(=O)NNC(=O)c2ccc(C(C)(C)C)cc2)c1 | 8.4 | 6.8% | -3.4% | -11.4% | -1.6%
CCOC(=O)c1c2c(n(C)c1C)C(=O)C(=O)c1ccc(Br)cc1-2 | . | 8.5%[57.1 µM] | . | ? | -1.4%[57.1 µM]
CN(C)c1ccc(/C=N/NC(=O)C(O)(c2ccccc2)c2ccccc2)o1 | -9.2 | 8.91µM* | 0.8% | -11.1% | -0.3%
SMILES | Coupling enz | rTrxR1 inhibitor | GALK inhibitor | USP1 inh | TrxR1 substrate
Cc1ccc(-c2nc3c(c(=O)[nH]c(=O)n3Cc3ccccc3)n2Cc2ccccc2)o1 | -1.4 | -50.1% | 8.0% | -19.6% | 26.6%[57.1 µM]
OC[C@@H]1OC(O)[C@@H](O)[C@H](O)[C@@H]1O (stereo not given in full) | 0.9 | . | . | . | .
CC(C)(C)c1ccc(S(=O)(=O)N2CCN(c3nc(-c4ccccc4)nc4ccccc34)CC2)cc1 | . | 29.8% | . | . | 3.6%
Cc1cccc(C2Nc3cccc4cccc(c34)N2)c1 | -8.2 | ? | 1.3% | -26.5% | 2.5%[57.1 µM]
O=C(c1ccco1)c1coc2c1cc(O)c1ccccc12 | -31.0* | -8.5% | -0.7% | ? | -4.3%
O=C1COc2ccc(C(=O)NC3CC3)cc2N1 | 2.5 | -11.3% | 0.1% | -0.4% | -11.9%
O=C(CSc1nnc(SCc2ccccc2)s1)N/N=C/C=C\c1ccco1 | 1.3 | 44.7µM* | 0.3% | -25.0% | -1.5%
CC(I)CCC(C)[n+]1cccc(I)c1 (stereo not given) | . | 3.8% | . | . | -2.9%
CC(=O)c1c(C)oc2c1cc(O)c1ccccc12 | -19.7 | 11.7% | . | -5.7% | -3.1%
O=S(=O)(c1ccc(F)cc1)N1CCN(c2nc(-c3cccs3)nc3ccccc23)CC1 | . | 14.7% | . | . | 13.8%
C(=C\c1ccco1)/C=N/n1cnnc1 | -40.2* | 22.4µM* | 4.8% | 0.5% | -14.7%
COc1cccc(Oc2c(C)oc3c(CN4CCCCC4)c(O)ccc3c2=O)c1 | 4.1 | 44.7µM* | 1.0% | -17.2% | 497.7%
CC(=O)c1cc(O)c2ccccc2c1O | -33.0* | 31.6µM* | -1.2% | ? | -4.5%
COc1cc(/C=C2\N=C(C)OC2=O)cc(Cl)c1OC(C)=O | -0.2 | 39.8µM* | -1.9% | -17.2% | -4.7%
CCN1C(=NCCc2c[nH]c3ccccc23)N[C@@H](c2ccccc2)C(C(=O)OC)=C1C | -0.1 | . | . | . | .
CC(=O)Oc1ccc(C(=O)[C@H]2[C@H]3C(=O)N(c4ccccc4)C(=O)[C@H]3[C@@H]3C=CC=NN32)cc1 | -41.4* | 11.2µM* | 1.6% | -7.9% | -6.6%
Cc1ccc2[nH]c(=O)c(CN(CCCO)Cc3nnnn3Cc3ccco3)cc2c1 | . | 28.2µM* | . | . | 0.4%
Nc1ccc2oc(Cc3ccc(Cl)cc3)nc2c1 | . | 50.1µM* | . | 15.1% | 1.3%
Cc1cc(=O)c(C(=O)O)nn1-c1cccc(C(F)(F)F)c1 | 1.4 | 11.3% | -1.4% | -19.2% | 4.4%
Cc1nc(=S)c2ccccc2[nH]1 | -2.1 | -25.3% | 0.6% | -16.0% | -7.3%
Cc1ccc(S(=O)(=O)N(C)C)cc1NC(=O)COC(=O)c1sc2cc(Cl)ccc2c1Cl | 3.6 | 35.5µM* | -2.3% | -26.3% | 0.2%
CC(=O)CSc1nsc(SCC(C)=O)c1C#N | 3.0 | 70.8µM* | -3.0% | -2.5% | -7.3%
CCOc1cc(-c2ccc3c(c2)OCO3)cc(=[O+]CC)c2c(C)oc(C)c12 | . | ? | . | . | -5.6%
N#Cc1c(-c2ccncc2)c2c([nH]c1=S)CCCC2 | -35.7* | ? | -0.2% | 2.2% | 6.3%[57.1 µM]
S=Cc1nc2ccccc2[nH]1 | . | -3.6% | . | . | 2.4%
O=C(CCl)N1N=C(c2ccco2)CC1c1ccco1 (stereo not given) | 0.4 | 2.51µM* | 0.7% | -11.7% | 4.2%
CN1/C(=C\C(=O)c2ccco2)C(C)(C)c2ccccc21 | -7.2 | 10µM* | 2.0% | ? | 2.4%[57.1 µM]
O=C1C=CC(=O)C2=C1C1c3ccccc3C2c2ccccc21 | -10.5 | . | . | . | .
CN1c2ccccc2C(C)(C)C12C=Nc1c(cc(N3CCOCC3)c3ccccc13)O2 (stereo not given) | -65.9* | 7.2% | -1.3% | ? | -16.4%
